The source of these data is PubChem BioAssay (Tox21).

Inconclusive results are not listed. Some structures have more than one record in an assay (separate samples or runs), and their calls can disagree. Calls of active or inactive are those of the source. Unless noted, calls come from the whole dose curve.

Assay [1] in a line: Nuclear factor erythroid 2-related factor 2/antioxidant responsive element (Nrf2/ARE) small molecule agonists: qHTS cell viability counter screen in human keratinocytes (AID 1919968; active = well fitted curve in the direction sought with a large enough effect in the repeat runs; an effect the other way counts as inactive or inconclusive; note: nearly all actives have a fitted effect of over 55% in size). In outline: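 CellTiter-Fluor fluorescence, read 1 h after reagent, gave viability in the same wells as the ARE-luciferase assay. KeratinoSens cells (1,500/well) had 23 h compound exposure at 37 C/5% CO2 following 5 h plating.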

The nature of assay [2]: Nuclear factor erythroid 2-related factor 2/antioxidant responsive element (Nrf2/ARE) small molecule agonists: luciferase reporter gene qHTS assay in human keratinocytes (AID 1919969). Note: nearly all actives have a fitted effect of over 35% in size. Note: potency is the fitted concentration of half-maximal effect.
The target of assay [3] is Gonadotropin-releasing hormone receptor (Homo sapiens) (UniProt P30968). As to the kind of experiment: Human gonadotropin-releasing hormone receptor (GnRHR) small molecule agonists, calcium flux assay in GnRHR-HEK293 cells (AID 1920063). Note: nearly all actives have a fitted effect of over 35% in size. Summed up:
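Agonist mode: compounds at 15 concentrations, in triplicate, went onto calcium dye-loaded GnRHR-HEK293 cells. Intracellular calcium was then followed as 480/540 nm fluorescence at 1 s intervals over 3 min.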

The target in assay [4] is KiSS-1 receptor (Homo sapiens) (UniProt Q969F8). As to the kind of experiment: Human kisspeptin (KISS1R) small molecule agonists, calcium flux assay in KISS1R-HEK293 cells (AID 1920064; active = well fitted curve in the direction sought with a large enough effect in the repeat runs; an effect the other way counts as inactive or inconclusive). Summed up: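 Agonist mode: intracellular calcium rise tracked at 1 s intervals over 3 min (480/540 nm) immediately after compound addition to dye-loaded KISS1R-HEK293 stable cells. Each compound tested at 15 concentrations in triplicate.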

The nature of assay [5]: G protein-coupled receptor (GPCR) small molecule agonists, calcium flux assay: HEK293 wild type cell line counter screen (AID 1920065). In outline: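 Calcium flux counter screen: compound added in agonist mode at 15 concentrations in triplicate to dye-loaded parental HEK293 cells. Fluorescence (480/540) read kinetically for 3 min; ATP served as positive control.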
A short description of assay [6]: p53 small molecule agonists, cell-based qHTS assay with human liver microsomes: qHTS cell viability counter screen (AID 1963579). Note: nearly all actives have a fitted effect of over 45% in size. Note: potency is the fitted concentration of half-maximal effect. Summed up: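 Metabolically activated exposure: compounds, human liver microsomes and NADPH (0.5 mg/mL final apiece) were added to p53RE-bla cells seeded 5 h earlier, left 16 h at 37 C, and then assessed for viability by CellTiter-Glo luminescence.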

Assay [7] is described as follows: p53 small molecule agonists, cell-based qHTS assay with rat liver microsomes: qHTS cell viability counter screen (AID 1963580). Note: nearly all actives have a fitted effect of over 45% in size. Summed up:
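Cytotoxicity counter screen: intracellular ATP read by CellTiter-Glo luminescence in the p53 reporter wells. HCT-116 p53RE-bla cells were treated for 16 h at 37 C alongside rat liver microsomes and NADPH, each 0.5 mg/mL final.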

The nature of assay [8]: p53 small molecule agonists, cell-based qHTS assay: qHTS cell viability counter screen (AID 1963581). Note: nearly all actives have a fitted effect of over 45% in size. In outline:
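Counter screen read by CellTiter-Glo luminescence (ATP content, 30 min at room temperature), run in the same wells as the beta-lactamase reporter read. HCT-116 p53RE-bla cells saw compounds for 16 h at 37 C.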

Assay [9] has as its target 5-hydroxytryptamine receptor 2A (Homo sapiens) (UniProt P28223). In words: 5-hydroxytryptamine receptor 2A (HTR2A) small molecule antagonists, cell-based qHTS assay (AID 1963586). Note: nearly all actives have a fitted effect of over 45% in size. In outline:
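CHO cells stably expressing human HTR2A were plated for 18 h at 37 C, then loaded with calcium dye for 1 h. Compounds were preincubated 5 min at room temperature before DOI (4 nM solution) was added. Kinetic fluorescence was read for 3 min.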

Assay [10] has the same target. In words: 5-hydroxytryptamine receptor 2A (HTR2A) small molecule agonists, cell-based qHTS assay (AID 1963587). Note: nearly all actives have a fitted effect of over 30% in size. Summed up:
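Kinetic calcium-flux fluorescence (2 min, 1 sec intervals) after compound addition in agonist mode. HTR2A-CHO cells were cultured 18 h, then dye-loaded 1 h at 37 C.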

Assay [11] deals with Muscarinic acetylcholine receptor M1 (Homo sapiens) (UniProt P11229). As to the kind of experiment: Cholinergic receptor muscarinic 1 (CHRM1) small molecule antagonists, cell-based qHTS assay (AID 1963588). Note: nearly all actives have a fitted effect of over 40% in size. In outline:
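Compounds were tested at 15 concentrations in three independent runs. Dye-loaded CHRM1-CHO cells were exposed 5 min at room temperature before stimulation by acetylcholine added at 50nM. Intracellular calcium was read kinetically on FDSS for 3 min.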

Assay [12] shares this target. As to the kind of experiment: Cholinergic receptor muscarinic 1 (CHRM1) small molecule agonists, cell-based qHTS assay (AID 1963589). Note: nearly all actives have a fitted effect of over 35% in size. In outline:
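Agonist-mode calcium-flux screen: compounds at 15 concentrations, three independent runs, were pin-transferred onto dye-loaded human CHRM1-CHO cells. Fluorescence was then recorded kinetically every second over minutes.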

Assay [13] can be described thus: cAMP Responsive Elements (CRE) small molecule agonists, cell-based qHTS assay (AID 1963590). In outline: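 Agonist mode: compound added to CRE-bla HEK 293T cells (2,000/well, 18 h after plating) for 3 h at 37 C/5% CO2. Reporter activity detected via FRET beta-lactamase substrate, 2 h room-temperature loading.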
Assay [14] can be described thus: cAMP Responsive Elements (CRE) small molecule antagonists, cell-based qHTS assay (AID 1963591; active = well fitted inhibition curve with a large enough effect in the signal ratio in the repeat runs, not every such curve was filed as active; the % refers to the signal ratio). In outline: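 Antagonist mode: compounds are added alongside the adenylyl cyclase activator NKH477 (0.25 uM final) to CRE-bla HEK293T cells for 3 h. LiveBLAzer FRET substrate, 2 h at room temperature, reports bla expression.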
Assay [15] has as its target Beta-2 adrenergic receptor (Homo sapiens) (UniProt P07550). In words: Adrenergic beta2 receptor (ADRB2) small molecule antagonists, cell-based qHTS assay (AID 1963592). Note: series mostly up to about 92 µM; nearly all actives have a fitted effect of over 50% in size. In outline:
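Assay format: CHO-ADRB2 cells, 18-20hr seeding at 37C/5% CO2, then compound plus 1nM isoproterenol agonist mix for 0.5hr RT. Homogeneous time-resolved fluorescence cAMP detection after 1hr, expressed as 665/615 nm ratio.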

For assay [16] the target is unchanged. In words: Adrenergic beta2 receptor (ADRB2) small molecule agonists, cell-based qHTS assay (AID 1963593).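 Note: CHO cells stably overexpressing human ADRB2.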 Summed up: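 CHO cells stably over-expressing ADRB2 were plated overnight at 37C, then dosed with compounds plus a stimulation mix containing 100uM IBMX and 25uM Ro-20-1724 for 0.5hr at room temperature. cAMP was measured by HTRF competition, 1hr.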
Assay [17] has as its target D(2) dopamine receptor (Homo sapiens) (UniProt P14416). In words: Dopamine D2 receptor (DRD2) small molecule agonists, cell-based qHTS assay (AID 1963594). Note: nearly all actives have a fitted effect of over 35% in size. In outline: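 cAMP accumulation in DRD2-HEK293 cells measured by HTRF after 1 h detection; compounds added 10 min before NKH477 (200nM […]) forskolin-analogue stimulation, 30 min at room temperature, with Ro20-1724 present at 0.1 mM final.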

For assay [18] the target is unchanged. As to the kind of experiment: Dopamine D2 receptor (DRD2) small molecule antagonists, cell-based qHTS assay (AID 1963595; active = well fitted inhibition curve with a large enough effect in the signal ratio in the repeat runs, with a control signal flat; the % refers to the signal ratio). In outline:
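HEK293 cells stably expressing DRD2 were preincubated with 0.1 mM Ro20-1724, then with compound for 10 min at room temperature. Cells were stimulated with 200 nM NKH477 plus 12 nM quinpirole for 30 min, and cAMP was read by HTRF.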

Assay [19] can be described thus: p53 small molecule agonists, cell-based qHTS assay (AID 1963582; active = well fitted activation curve with a large enough effect in the signal ratio in the repeat runs, not every such curve was filed as active; the % refers to the signal ratio). In outline:
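Read-out is beta-lactamase FRET fluorescence after 2 h at room temperature with LiveBLAzer B/G substrate. p53 response element-bla cells were treated 16 h at 37 C with compounds in DMSO, added 5 h after seeding.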

Assay [20] is described as follows: p53 small molecule agonists, cell-based qHTS assay with rat liver microsomes (AID 1963578). Summed up: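 Agonist mode in p53RE-bla reporter cells, with compounds co-incubated 16 h at 37 C alongside 0.5 mg/mL rat liver microsomes and 0.5 mg/mL NADPH (final), followed by a 2 h LiveBLAzer detection step.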

Sequence of D(2) dopamine receptor (Homo sapiens) (P14416 whole entry, looked up): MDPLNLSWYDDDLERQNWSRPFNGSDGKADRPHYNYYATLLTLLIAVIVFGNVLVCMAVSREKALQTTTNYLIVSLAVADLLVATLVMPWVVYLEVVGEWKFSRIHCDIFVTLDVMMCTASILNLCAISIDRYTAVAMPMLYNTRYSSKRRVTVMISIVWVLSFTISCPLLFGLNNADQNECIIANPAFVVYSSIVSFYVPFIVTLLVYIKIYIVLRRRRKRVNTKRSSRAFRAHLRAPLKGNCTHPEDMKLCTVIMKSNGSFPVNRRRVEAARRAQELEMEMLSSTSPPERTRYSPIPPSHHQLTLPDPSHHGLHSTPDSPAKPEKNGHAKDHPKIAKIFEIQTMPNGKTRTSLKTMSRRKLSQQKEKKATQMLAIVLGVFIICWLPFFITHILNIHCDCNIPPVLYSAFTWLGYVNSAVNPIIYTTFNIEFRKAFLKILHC
Sequence of Muscarinic acetylcholine receptor M1 (Homo sapiens) (P11229 whole entry, looked up): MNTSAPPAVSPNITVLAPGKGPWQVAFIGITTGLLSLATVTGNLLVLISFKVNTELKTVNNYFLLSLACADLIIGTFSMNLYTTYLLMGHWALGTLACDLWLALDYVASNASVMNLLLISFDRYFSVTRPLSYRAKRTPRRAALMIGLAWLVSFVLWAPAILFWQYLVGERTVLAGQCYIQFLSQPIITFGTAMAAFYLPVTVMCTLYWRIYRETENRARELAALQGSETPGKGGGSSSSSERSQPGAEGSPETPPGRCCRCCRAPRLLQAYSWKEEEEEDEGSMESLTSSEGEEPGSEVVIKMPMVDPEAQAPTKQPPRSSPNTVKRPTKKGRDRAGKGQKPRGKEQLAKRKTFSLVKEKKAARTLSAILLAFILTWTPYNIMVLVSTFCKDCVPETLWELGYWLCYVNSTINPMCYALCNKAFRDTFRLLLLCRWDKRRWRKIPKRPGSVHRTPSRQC
Sequence of Gonadotropin-releasing hormone receptor (Homo sapiens) (P30968 whole entry, looked up): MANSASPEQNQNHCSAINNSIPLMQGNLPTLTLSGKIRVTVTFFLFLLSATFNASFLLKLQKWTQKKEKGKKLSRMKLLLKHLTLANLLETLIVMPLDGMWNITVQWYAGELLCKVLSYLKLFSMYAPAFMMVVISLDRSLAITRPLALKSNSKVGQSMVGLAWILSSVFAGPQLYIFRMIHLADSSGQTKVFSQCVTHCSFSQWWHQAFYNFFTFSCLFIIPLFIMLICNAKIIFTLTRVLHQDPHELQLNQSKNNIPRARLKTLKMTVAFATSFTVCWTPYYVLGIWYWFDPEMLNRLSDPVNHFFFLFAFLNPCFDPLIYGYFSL
Sequence of Beta-2 adrenergic receptor (Homo sapiens) (P07550 whole entry, looked up): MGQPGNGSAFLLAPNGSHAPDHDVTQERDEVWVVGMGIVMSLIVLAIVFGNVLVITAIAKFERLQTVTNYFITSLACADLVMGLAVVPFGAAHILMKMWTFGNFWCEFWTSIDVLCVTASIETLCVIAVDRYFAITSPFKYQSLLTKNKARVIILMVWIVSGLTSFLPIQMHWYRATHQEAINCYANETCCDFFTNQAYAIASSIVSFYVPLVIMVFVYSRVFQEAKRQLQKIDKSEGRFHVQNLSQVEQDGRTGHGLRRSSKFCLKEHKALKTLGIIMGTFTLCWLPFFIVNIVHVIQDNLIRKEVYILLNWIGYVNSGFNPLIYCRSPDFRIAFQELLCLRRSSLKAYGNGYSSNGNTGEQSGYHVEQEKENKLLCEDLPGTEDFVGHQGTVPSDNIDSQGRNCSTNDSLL
Sequence of KiSS-1 receptor (Homo sapiens) (Q969F8 whole entry, looked up): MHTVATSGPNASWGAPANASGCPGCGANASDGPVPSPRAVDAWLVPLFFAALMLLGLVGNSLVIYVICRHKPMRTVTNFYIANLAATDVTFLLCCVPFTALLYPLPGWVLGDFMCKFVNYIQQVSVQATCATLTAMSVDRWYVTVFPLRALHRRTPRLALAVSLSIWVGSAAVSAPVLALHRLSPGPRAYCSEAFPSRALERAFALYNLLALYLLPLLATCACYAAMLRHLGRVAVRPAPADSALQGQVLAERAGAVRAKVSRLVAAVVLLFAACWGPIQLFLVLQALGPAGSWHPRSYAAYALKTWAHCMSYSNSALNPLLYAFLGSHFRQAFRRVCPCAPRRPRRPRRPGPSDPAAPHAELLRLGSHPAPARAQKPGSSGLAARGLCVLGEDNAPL
Sequence of 5-hydroxytryptamine receptor 2A (Homo sapiens) (P28223 whole entry, looked up): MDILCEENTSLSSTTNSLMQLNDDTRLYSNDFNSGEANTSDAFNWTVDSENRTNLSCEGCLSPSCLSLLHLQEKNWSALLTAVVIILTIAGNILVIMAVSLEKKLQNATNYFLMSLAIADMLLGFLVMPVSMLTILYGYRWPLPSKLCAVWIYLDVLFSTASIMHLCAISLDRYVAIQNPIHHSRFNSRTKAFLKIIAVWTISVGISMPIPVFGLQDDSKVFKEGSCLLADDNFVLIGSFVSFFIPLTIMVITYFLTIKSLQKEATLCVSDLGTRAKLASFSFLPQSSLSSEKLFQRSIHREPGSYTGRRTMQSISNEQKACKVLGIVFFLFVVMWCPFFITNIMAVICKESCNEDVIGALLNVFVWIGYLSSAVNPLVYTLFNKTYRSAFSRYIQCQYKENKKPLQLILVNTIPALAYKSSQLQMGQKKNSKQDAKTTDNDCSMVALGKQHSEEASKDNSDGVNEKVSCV

For `CC(C)(C)c1ccccc1O`, the Potency entry in [1], in [2], in [3], in assay [4], in [5] and in assay [6] was “inactive” throughout. Further, the Potency entry in [7], in assay [8], in assay [9], in [10], in assay [11] and in assay [12] was “inactive” throughout. The Potency result in assay [13], in assay [14], in [15], in [16], in assay [17] and in assay [18] was “inactive” throughout.

Consider `CCN(CC)C(=O)SCc1ccc(Cl)cc1`, for which the Potency entry in assay [1], in assay [2], in assay [3], in assay [4], in [5] and in assay [6] was “inactive” throughout. The Potency result in assay [7], in assay [8], in [19], in [10], in assay [12] and in assay [13] was “inactive” in each case. The Potency result in [14], in [17] and in assay [18] was “inactive” each time.

As to `CC[N+]1(C)CCCC1`, the Potency entry in [1], in assay [3], in assay [4], in assay [5], in [7] and in [8] was “inactive” in each case. In addition, the Potency result in assay [9], in [10], in assay [11], in assay [12], in assay [13] and in assay [14] was “inactive” each time. In addition, the Potency entry in assay [15], in assay [16], in assay [17] and in assay [18] was “inactive” each time. Also, the Potency was 70.3 µM (active) and inactive in [2]; 41.8 µM (active) and inactive in assay [6].

For the compound `N#CC(Br)Br`, the Potency result in assay [1], in assay [2], in assay [3], in [4], in assay [5] and in assay [6] was “inactive” throughout. Besides, the Potency result in assay [7], in [8], in [9], in assay [10], in [11] and in [12] was “inactive” throughout. The Potency entry in assay [13], in [14], in [15], in assay [16] and in assay [18] was “inactive” throughout.

Consider `CCOC(=O)c1ccccc1N`, for which the Potency result in assay [1], in [2], in assay [3], in assay [4], in assay [5] and in assay [6] was “inactive” in each case. Further, the Potency entry in [7], in assay [8], in [9], in assay [10], in assay [11] and in [12] was “inactive” throughout. Also, the Potency result in assay [13], in assay [14], in assay [15], in [16], in [17] and in assay [18] was “inactive” in each case.

In the case of `ClC(Cl)=C(Cl)C(Cl)=C(Cl)Cl`, the Potency result in [1], in [2], in assay [3], in [4], in assay [5] and in assay [6] was “inactive” throughout. In addition, the Potency result in assay [7], in assay [8], in assay [9], in assay [10], in assay [11] and in [12] was “inactive” in each case. Besides, the Potency entry in assay [13], in assay [14], in [15], in assay [16], in assay [17] and in assay [18] was “inactive” throughout.

Consider `CC(Cl)C(=O)O` (stereo unspecified), for which the Potency result in assay [1], in [2], in [3], in [4], in [5] and in assay [20] was “inactive” throughout. Also, the Potency entry in assay [7], in [8], in assay [19], in assay [10], in assay [11] and in [12] was “inactive” each time. In addition, the Potency result in assay [13], in assay [14], in [15], in assay [16] and in assay [18] was “inactive” throughout.
